Targets with a hit are over-represented here; the source holds about 8,800 in all. About 0.5% of all pairs of compound and target were hits. Values without a mark were called inactive.

Chain of UniProt Q09328 (Q09328 whole entry, looked up): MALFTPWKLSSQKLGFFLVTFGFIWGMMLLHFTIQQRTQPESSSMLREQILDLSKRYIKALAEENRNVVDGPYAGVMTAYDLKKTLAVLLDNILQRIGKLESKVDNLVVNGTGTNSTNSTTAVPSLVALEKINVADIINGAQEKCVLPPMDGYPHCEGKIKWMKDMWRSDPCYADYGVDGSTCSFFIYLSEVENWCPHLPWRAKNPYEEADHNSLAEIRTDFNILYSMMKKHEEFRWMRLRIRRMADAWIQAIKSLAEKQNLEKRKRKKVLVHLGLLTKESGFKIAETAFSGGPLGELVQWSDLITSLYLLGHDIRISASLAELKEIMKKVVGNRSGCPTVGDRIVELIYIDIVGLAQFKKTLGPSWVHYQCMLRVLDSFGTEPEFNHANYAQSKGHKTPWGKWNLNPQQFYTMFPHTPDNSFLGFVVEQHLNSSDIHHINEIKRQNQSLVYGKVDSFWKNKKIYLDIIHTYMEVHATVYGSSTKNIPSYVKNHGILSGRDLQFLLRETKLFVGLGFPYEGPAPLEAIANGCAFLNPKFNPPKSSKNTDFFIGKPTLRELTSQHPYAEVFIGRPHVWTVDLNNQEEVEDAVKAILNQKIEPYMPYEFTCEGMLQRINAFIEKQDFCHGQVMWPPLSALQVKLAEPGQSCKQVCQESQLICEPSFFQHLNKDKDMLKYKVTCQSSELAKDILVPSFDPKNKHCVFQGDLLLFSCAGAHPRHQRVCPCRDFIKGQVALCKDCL
Chain of UniProt Q00013 (Q00013 whole entry, looked up): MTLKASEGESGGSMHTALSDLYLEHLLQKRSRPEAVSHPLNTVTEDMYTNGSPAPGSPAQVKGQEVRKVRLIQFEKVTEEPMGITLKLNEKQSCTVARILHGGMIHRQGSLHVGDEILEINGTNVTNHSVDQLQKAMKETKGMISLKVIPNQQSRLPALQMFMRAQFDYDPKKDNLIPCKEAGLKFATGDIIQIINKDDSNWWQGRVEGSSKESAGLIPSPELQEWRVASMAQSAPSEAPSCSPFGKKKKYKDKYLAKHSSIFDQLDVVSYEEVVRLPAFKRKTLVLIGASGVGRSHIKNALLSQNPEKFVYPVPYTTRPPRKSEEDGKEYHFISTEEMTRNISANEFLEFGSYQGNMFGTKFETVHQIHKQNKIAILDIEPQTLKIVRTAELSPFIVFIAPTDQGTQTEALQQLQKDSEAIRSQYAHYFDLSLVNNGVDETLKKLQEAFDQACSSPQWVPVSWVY
Chain of UniProt P27448 (P27448 whole entry, looked up): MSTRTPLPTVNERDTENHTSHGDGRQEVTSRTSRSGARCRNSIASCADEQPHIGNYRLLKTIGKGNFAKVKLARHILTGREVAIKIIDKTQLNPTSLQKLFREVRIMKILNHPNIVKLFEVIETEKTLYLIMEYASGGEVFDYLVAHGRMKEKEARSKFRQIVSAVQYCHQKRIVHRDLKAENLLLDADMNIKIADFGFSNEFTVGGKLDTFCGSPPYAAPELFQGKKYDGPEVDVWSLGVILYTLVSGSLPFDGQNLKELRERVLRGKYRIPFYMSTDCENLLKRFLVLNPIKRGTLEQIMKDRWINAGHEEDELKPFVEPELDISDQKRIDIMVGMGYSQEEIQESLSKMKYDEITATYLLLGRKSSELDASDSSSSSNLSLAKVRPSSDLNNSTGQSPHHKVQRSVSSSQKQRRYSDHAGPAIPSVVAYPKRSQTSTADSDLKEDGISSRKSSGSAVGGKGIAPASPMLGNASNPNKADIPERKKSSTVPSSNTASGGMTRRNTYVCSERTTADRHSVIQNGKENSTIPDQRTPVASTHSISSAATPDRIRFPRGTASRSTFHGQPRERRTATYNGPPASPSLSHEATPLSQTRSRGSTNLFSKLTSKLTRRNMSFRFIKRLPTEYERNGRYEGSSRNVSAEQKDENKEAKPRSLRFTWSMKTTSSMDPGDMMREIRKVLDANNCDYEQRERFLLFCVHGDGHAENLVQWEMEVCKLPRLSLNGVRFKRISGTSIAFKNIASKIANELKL
Chain of UniProt Q15013 (Q15013 whole entry, looked up): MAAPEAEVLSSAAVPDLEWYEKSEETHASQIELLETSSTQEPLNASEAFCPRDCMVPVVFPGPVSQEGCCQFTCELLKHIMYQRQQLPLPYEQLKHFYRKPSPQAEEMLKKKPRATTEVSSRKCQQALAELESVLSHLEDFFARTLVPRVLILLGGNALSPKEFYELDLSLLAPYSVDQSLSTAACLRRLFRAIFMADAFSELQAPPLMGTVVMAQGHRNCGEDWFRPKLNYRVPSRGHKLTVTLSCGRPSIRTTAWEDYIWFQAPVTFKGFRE
Chain of UniProt Q71F56 (Q71F56 whole entry, looked up): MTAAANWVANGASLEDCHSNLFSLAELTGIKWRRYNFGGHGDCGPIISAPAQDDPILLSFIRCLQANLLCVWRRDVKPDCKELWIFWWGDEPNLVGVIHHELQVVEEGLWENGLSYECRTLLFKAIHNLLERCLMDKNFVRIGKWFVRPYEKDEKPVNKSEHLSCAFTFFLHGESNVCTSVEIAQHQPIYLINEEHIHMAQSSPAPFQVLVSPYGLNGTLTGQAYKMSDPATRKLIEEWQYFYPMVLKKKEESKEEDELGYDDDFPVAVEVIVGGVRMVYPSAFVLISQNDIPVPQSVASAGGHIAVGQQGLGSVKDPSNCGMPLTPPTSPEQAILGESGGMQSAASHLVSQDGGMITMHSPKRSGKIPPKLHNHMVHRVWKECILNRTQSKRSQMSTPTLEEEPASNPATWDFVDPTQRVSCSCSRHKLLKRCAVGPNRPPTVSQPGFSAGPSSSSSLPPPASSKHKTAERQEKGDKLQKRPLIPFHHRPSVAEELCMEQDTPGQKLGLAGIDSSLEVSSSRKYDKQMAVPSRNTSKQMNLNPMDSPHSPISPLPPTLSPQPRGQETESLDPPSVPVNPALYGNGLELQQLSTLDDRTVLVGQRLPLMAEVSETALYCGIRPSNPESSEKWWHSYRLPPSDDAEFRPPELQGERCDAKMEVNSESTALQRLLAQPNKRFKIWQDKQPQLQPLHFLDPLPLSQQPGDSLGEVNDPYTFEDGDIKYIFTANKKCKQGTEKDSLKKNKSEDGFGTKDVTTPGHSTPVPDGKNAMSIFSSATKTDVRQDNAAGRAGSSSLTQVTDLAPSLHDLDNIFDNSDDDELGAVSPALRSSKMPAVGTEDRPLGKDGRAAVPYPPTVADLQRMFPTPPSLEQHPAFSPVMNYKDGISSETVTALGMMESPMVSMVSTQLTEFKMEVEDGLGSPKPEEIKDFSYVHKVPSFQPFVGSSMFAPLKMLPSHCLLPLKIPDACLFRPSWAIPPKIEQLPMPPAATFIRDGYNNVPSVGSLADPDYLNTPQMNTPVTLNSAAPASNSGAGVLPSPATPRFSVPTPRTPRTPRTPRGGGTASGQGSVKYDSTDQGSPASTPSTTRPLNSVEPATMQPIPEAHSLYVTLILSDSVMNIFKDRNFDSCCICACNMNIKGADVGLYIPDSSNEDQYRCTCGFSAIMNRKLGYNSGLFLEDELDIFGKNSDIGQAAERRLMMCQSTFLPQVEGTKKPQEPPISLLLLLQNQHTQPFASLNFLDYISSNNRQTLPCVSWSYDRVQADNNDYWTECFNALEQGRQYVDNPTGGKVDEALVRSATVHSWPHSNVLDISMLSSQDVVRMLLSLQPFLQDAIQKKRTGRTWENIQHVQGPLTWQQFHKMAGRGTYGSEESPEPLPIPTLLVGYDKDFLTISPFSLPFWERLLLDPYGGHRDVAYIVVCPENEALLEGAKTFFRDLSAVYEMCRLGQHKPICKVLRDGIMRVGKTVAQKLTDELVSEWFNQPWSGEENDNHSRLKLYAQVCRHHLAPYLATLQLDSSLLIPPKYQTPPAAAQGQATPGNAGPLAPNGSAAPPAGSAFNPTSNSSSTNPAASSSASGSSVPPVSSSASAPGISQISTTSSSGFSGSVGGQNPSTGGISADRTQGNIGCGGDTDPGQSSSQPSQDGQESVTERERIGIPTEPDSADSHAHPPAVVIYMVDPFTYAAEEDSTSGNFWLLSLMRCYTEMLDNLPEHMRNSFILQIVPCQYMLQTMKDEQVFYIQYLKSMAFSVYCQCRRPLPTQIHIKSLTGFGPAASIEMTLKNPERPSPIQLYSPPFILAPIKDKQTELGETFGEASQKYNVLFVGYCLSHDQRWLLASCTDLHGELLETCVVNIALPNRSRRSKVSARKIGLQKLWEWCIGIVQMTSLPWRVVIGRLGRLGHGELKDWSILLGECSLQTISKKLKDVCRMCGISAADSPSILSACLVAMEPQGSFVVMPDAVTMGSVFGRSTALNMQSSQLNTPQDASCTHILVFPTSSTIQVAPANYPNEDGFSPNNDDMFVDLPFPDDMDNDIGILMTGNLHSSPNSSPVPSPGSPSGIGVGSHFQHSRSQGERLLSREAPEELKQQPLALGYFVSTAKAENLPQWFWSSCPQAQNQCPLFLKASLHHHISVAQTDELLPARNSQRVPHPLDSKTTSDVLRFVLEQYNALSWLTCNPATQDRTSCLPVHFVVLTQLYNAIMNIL
Chain of UniProt Q9UFC0 (Q9UFC0 whole entry, looked up): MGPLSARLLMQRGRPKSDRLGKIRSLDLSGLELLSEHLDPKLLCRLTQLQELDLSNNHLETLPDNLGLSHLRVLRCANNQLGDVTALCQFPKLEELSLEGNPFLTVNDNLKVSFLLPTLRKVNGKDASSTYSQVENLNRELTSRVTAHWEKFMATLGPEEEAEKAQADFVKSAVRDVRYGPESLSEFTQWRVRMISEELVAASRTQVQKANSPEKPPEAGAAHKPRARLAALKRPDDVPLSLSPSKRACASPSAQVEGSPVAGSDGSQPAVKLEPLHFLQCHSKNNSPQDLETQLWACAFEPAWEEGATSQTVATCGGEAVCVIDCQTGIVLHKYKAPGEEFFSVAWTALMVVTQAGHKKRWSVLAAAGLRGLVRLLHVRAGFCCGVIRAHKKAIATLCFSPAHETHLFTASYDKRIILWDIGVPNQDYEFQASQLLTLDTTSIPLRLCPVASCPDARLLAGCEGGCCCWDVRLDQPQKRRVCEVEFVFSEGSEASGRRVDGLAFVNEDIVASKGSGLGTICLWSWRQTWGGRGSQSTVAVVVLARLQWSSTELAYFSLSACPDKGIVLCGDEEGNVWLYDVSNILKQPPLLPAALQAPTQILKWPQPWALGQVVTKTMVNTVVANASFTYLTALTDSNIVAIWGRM

Compound in the test: Cc1cc(Nc2cc(N3CCN(C)CC3)nc(Sc3ccc(NC(=O)C4CC4)cc3)n2)n[nH]1 [tozasertib]
The test is described as follows: log2 fold change, soluble protein after heating vs DMSO (PISA); higher = thermal stabilisation; K562 lysate, 10 uM; active = over 0.2 and 3.5 SD of the protein, either way, in both replicates (recomputed). The procedure, abridged: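 Log-two fold change in thermal stability relative to solvent controls is reported from duplicates. For each sample, crude K562 extract from dounce-homogenised pellets in PBS pH 7.4 with 1 mM MgCl2, at 1 mg/mL protein, was treated with 10 μM compound for 30 min. Aliquots heated for 3 min across 48°C-58°C were pooled, brought to 0.5% NP-40 at 4°C and cleared at 21,000xg for 90 min. The supernatant was quantified by TMTpro 16plex LC-MS/MS with channel sums equalised.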
In the case of LARS2 (UniProt Q15031), the log2 fold change is 0.054.
In the case of LYSMD3 (UniProt Q7Z3D4) it was 0.058; in that of MARK3 (UniProt P27448), -0.143.
On to MAP2K2 (UniProt P36507), for which the log2 fold change is 0.282.
In the case of MAD2L1BP isoform 3 (UniProt Q15013) it was -0.071.
Then MOCS1 isoform 8 (UniProt Q9NZB8), with 0.11.
Then LRRC40 (UniProt Q9H9A6), with 0.014; and MPZL1 (UniProt O95297), with -0.029.
For the target MON2 isoform 5 (UniProt Q7Z3U7), the log2 fold change was 0.001.
Then LLGL1 (UniProt Q15334), with 0.054; and MRPL10 isoform 2 (UniProt Q7Z7H8), with -0.01.
As to LIMS1 isoform 3 (UniProt P48059), the log2 fold change was -0.02.
In the case of MED12 isoform 2 (UniProt Q93074) it was -0.033; in that of METTL7A (UniProt Q9H8H3), -0.081.
Then MED17 (UniProt Q9NVC6), with -0.043.
Then LSM8 (UniProt O95777), with 0.037.
As to MFF isoform 2 (UniProt Q9GZY8), the log2 fold change is -0.031.
Regarding LARS (UniProt Q9P2J5), the log2 fold change is 0.012.
In the case of MAPK9 (UniProt P45984) it was 0.033.
Then MED13L (UniProt Q71F56), with -0.019; and MACROD1 (UniProt Q9BQ69), with -0.03.
In the case of MRPL46 (UniProt Q9H2W6) it was 0.008.
Consider MGST1 (UniProt P10620), for which the log2 fold change was -0.011.
With MGAT5 (UniProt Q09328), the log2 fold change was -0.037.
Then MAT2B (UniProt Q9NZL9), with 0.019.
Then MCMBP (UniProt Q9BTE3), with -0.007; and MICB, A0A140T979, with -0.177; and LSS (UniProt P48449), with 0.02.
In the case of MORF4L1 isoform 2 (UniProt Q9UBU8) it was -0.019; in that of MAPKAPK3 (UniProt Q16644), 0.046; in that of KPNA4 (UniProt O00629), -0.018.
As to LIG3 (UniProt P49916), the log2 fold change was -0.004.
As for MAP4 (UniProt E7EVA0), the log2 fold change was 0.055.
In the case of MLST8 (UniProt Q9BVC4) it was 0.078; in that of LSG1 (UniProt Q9H089), -0.03; in that of MPP1 (UniProt Q00013), 0.017.
Then LRWD1 (UniProt Q9UFC0), with -0.007; and MBD2 (UniProt Q9UBB5), with 0.029.
Then MCU (UniProt Q8NE86), with -0.02.
